Test results reported in PubChem BioAssay.

What follows are compounds tested against Epidermal growth factor receptor (Homo sapiens) (UniProt P00533) (assay: compounds binding epidermal growth factor receptor – biochemical, small-molecule microarray, 635 nm fluorescence, primary screen (AID 1104;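 also: score merges 667 nm emission intensity with spot signal to noise over triplicate slides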)). Details: EGFR binding, higher = more signal.
Epidermal growth factor receptor (Homo sapiens), sequence (P00533 whole entry, looked up): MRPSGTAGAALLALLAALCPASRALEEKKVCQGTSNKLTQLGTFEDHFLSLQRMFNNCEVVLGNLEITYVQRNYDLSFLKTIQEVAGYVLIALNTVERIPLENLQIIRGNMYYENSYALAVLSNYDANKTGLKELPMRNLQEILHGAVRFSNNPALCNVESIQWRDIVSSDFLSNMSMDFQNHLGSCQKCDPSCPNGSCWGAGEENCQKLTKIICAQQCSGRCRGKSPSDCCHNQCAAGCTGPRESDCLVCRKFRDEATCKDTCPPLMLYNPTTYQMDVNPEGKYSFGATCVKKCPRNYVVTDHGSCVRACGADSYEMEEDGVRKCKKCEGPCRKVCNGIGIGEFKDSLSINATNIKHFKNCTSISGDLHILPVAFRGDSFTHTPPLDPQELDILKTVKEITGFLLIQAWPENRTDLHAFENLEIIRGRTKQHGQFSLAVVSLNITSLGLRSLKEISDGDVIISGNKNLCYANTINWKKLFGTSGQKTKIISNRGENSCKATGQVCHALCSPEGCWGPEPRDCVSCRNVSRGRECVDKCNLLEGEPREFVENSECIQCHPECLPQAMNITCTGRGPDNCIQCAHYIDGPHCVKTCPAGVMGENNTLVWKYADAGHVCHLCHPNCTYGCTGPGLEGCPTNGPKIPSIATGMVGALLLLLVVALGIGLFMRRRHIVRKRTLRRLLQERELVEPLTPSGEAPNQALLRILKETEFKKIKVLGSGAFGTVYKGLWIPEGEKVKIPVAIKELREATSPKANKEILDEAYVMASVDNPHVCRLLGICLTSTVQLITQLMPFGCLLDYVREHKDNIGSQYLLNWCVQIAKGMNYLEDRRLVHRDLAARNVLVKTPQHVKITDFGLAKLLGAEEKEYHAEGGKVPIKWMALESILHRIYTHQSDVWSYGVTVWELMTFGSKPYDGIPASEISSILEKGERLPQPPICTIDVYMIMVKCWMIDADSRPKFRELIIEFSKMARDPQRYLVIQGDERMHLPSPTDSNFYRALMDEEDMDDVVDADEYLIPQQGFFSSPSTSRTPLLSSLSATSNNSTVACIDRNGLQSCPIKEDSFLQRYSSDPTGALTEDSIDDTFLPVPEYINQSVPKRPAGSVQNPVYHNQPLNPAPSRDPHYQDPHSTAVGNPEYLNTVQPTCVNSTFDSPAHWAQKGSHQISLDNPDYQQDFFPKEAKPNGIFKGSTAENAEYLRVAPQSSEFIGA

| Compound | composite z-score |
| --- | --- |
| CC(CO)N1C(=O)[C@@H]2C3C(=O)OCCC/C=C\[C@H]3OC23C=CCN(C(C)(C)C)C(=O)[C@@H]13 (stereo not given in full) | -0.325 |
| CN1C(=O)C2C=CC(C(O)c3ccccc3)N(N(c3ccccc3)c3ccccc3)C2C1=O (stereo not given) | 0.142 |
| C=CCOC(=O)[C@H]1[C@@H]2C(=O)O[C@@H](c3ccccc3)[C@@H](c3ccccc3)N2[C@@H](c2ccc(OCCOC(=O)[C@@H]3C[C@@H]4C(=O)N[C@@H](CCCCNC(C)=O)C(=O)N4[C@@H]3c3ccc(O)cc3)cc2)[C@]12C(=O)Nc1ccccc12 | 0.673 |
| C[C@H]1C2[C@H](Cc3ccccc3)NC(=O)[C@]23C(=O)N[C@H](Cc2ccccc2)C(=O)N2CCC[C@H]2C(=O)NC/C=C\C/C=C/C3[C@@H]2O[C@]12C (stereo not given in full) | -0.0282 |
| CC(C)C(O)C1C=CC2C(=O)NC(=O)C2N1Nc1ccc(Cl)cc1Cl (stereo not given) | -0.0718 |
| COC(=O)C(CC#Cc1ccc2c(c1)[C@]1(C(=O)N2)[C@H](C(=O)Nc2nc3ccccc3s2)[C@H]2C(=O)O[C@H](c3ccccc3)[C@H](c3ccccc3)N2[C@@H]1c1ccc(O)cc1)C(=O)OC | 0.642 |
| CC(C)C(O)C1C=CC2C(=O)N(c3ccccc3)C(=O)C2N1Nc1ccc([N+](=O)[O-])cc1 (stereo not given) | -0.0978 |
| CC(C)C[C@@H]1NC(=O)[C@@H]2C[C@H](C(=O)NCc3ccc(F)cc3)[C@H](c3cccc(OCCO)c3)N2C1=O | 0.284 |
| CCCC[C@H]1OB(O)C[C@H]2C1=C(COC)C[C@H]1C(=O)N(C)C(=O)[C@H]12 | 0.12 |
| COCCOC(=O)N1C(=O)[C@@]2(c3cc(C#Cc4ccc(OC)cc4)ccc31)[C@H](c1ccccc1OCCO)N1[C@H](c3ccccc3)[C@H](c3ccccc3)OC(=O)[C@H]1[C@@H]2C(=O)NC[C@H](O)c1ccccc1 | 0.544 |
| CCOC(=O)C[C@H]1[C@H](OC(=O)c2ccc(C(=O)c3ccccc3)cc2)[C@@H](NC(=O)c2ccccc2)c2cc(OCCCO)ccc2N1C(=O)c1ccc2ccccc2n1 | 0.267 |
| O=C(c1ccccc1)N1C(=O)[C@@]2(Cc3ccccc31)N=C(c1ccc(OCCCO)cc1)O[C@H]2c1ccccc1 | 0.782 |
| Cc1ccc(N2C(=O)c3ccccc3[C@@H](C(=O)NC3CC3)[C@@H]2c2ccc(CO)cc2)nc1 | -1.58 |
| [N-]=[N+]=Nc1ccccc1[C@@H]1OC(c2ccc(OCCCO)cc2)=N[C@]1(CCS(=O)(=O)c1ccccc1)C(N)=O | 0.0129 |
| COC(=O)C(CC#Cc1ccc2c(c1)[C@]1(C(=O)N2)[C@H](C(=O)Nc2nc3ccccc3s2)[C@H]2C(=O)O[C@H](c3ccccc3)[C@H](c3ccccc3)N2[C@@H]1c1ccccc1OCCO)C(=O)OC | 0.282 |
| CCOC(=O)C[C@H]1[C@H](OC(=O)c2ccc(C(=O)c3ccccc3)cc2)[C@@H](NC(=O)CC(C)C)c2cc(OCCCO)ccc2N1C(=O)c1ccc2ccccc2n1 | 0.373 |
| C=CC[C@]1(C(=O)NCc2ccccc2)N=C(c2ccc(OCCCO)cc2)O[C@H]1c1ccccc1N=[N+]=[N-] | 0.174 |
| OCCCC1=CC(c2cccs2)N(Cc2cc3c(cc2Br)OCO3)CC1 (stereo not given) | -0.275 |

| Compound | composite z-score |
| --- | --- |
| COc1ccc(C#Cc2ccc3c(c2)[C@]2(C(=O)N3)[C@H](C(=O)Nc3nc4ccccc4s3)[C@H]3C(=O)O[C@H](c4ccccc4)[C@H](c4ccccc4)N3[C@@H]2c2ccc(O)cc2)cc1 | 0.516 |
| NC(=O)[C@@H]1[C@H]2C(=O)O[C@H](c3ccccc3)[C@H](c3ccccc3)N2[C@H](c2ccc(O)cc2)[C@@]12C(=O)Nc1ccccc12 | -0.49 |
| CCCCC(CC)C(O)C1C=CC2C(=O)N(Cc3ccccc3)C(=O)C2N1n1cnnc1 (stereo not given) | -0.286 |
| O=C1O[C@H](c2ccccc2)[C@H](c2ccccc2)N2[C@H]1[C@@H](C(=O)N1CCCCCCC1)[C@]1(C(=O)Nc3ccc(C#CCCO)cc31)[C@H]2c1ccccc1OCCO | 2 |
| C=CCNC(=O)[C@H]1[C@@H]2C(=O)O[C@@H](c3ccccc3)[C@@H](c3ccccc3)N2[C@@H](c2ccccc2OCCO)[C@]12C(=O)Nc1ccc(C#CCCO)cc12 | -0.281 |
| COc1ccc(C#Cc2ccc3c(c2)[C@]2(C(=O)N3)[C@H](c3ccccc3OCCO)N3[C@H](c4ccccc4)[C@H](c4ccccc4)OC(=O)[C@H]3[C@@H]2C(=O)Nc2nc3ccccc3s2)cc1 | 0.589 |
| CN1C(=O)C2C=CC(C(O)C3CC=CCC3)N(N(c3ccccc3)c3ccccc3)C2C1=O (stereo not given) | 0.664 |
| O=C1O[C@@H](c2ccccc2)[C@@H](c2ccccc2)N2[C@@H](c3ccccc3OCCO)[C@]3(C(=O)Nc4ccccc43)[C@@H](C(=O)Nc3nc4ccccc4s3)[C@H]12 | 0.383 |
| O=C1NC(=O)C2C1C=CC(C(O)c1cc(C(F)(F)F)cc(C(F)(F)F)c1)N2Nc1ccccn1 (stereo not given) | 0.22 |
| O=C(N1CCCCC1)[C@]1(Cc2ccccc2)N=C(c2ccc(OCCCO)cc2)O[C@@H]1c1ccccc1 | -0.394 |
| CC(C)c1ccc(NN2C(C(O)c3ccc(B(O)O)cc3)C=CC3C(=O)N(c4ccccc4)C(=O)C32)cc1 (stereo not given) | -0.109 |
| NC(=O)NCC#Cc1ccc2c(c1)[C@]1(C(=O)N2)[C@H](c2ccc(O)cc2)N2[C@H](c3ccccc3)[C@H](c3ccccc3)OC(=O)[C@H]2[C@@H]1C(=O)O | -0.683 |
| Cc1ccccc1C(O)C1C=CC2C(=O)N(c3ccccc3)C(=O)C2N1Nc1ccc(C(C)C)cc1 (stereo not given) | 0.304 |
| COc1ccc(CCNC(=O)[C@@H]2c3ccccc3C(=O)N(Cc3ccccc3Cl)[C@H]2c2ccc(CO)cc2)cc1 | -0.0373 |
| O=C(NC1CC1)[C@@H]1c2ccccc2C(=O)N(Cc2ccccc2Cl)[C@H]1c1ccc(CO)cc1 | 0.186 |
| Cc1nc2cc(Br)ccc2c(=O)o1 | 0.427 |
| CCN(CC)c1ccc(N2CC=CC34O[C@@H]5C=CCCOC(=O)C5[C@H]3C(=O)N(CCCCCCO)[C@@H]4C2=O)cc1 (stereo not given in full) | -0.661 |
